Assay results reported in article PMC7862700, “An all-to-all approach to the identification of sequence-specific readers for epigenetic DNA modifications on cytosine”.

Experiments:
Assay in all cases: DAPPL (digital affinity profiling via proximity ligation, sequencing); 10 mM Tris-HCl pH 7.5, 50 mM NaCl, 1 mM DTT, 4% glycerol, room temperature, 30 min; GST-TFs on glutathione beads, 16-mer random dsDNA library, 0.1% formaldehyde crosslink after washing; high values mean tight binding
Conditions in all cases: protein: recombinant; tags: N-terminal GST; dsDNA, one strand shown
ERF = target: T1, ERF (Homo sapiens, UniProt P50548 1-548)
T1 sequence: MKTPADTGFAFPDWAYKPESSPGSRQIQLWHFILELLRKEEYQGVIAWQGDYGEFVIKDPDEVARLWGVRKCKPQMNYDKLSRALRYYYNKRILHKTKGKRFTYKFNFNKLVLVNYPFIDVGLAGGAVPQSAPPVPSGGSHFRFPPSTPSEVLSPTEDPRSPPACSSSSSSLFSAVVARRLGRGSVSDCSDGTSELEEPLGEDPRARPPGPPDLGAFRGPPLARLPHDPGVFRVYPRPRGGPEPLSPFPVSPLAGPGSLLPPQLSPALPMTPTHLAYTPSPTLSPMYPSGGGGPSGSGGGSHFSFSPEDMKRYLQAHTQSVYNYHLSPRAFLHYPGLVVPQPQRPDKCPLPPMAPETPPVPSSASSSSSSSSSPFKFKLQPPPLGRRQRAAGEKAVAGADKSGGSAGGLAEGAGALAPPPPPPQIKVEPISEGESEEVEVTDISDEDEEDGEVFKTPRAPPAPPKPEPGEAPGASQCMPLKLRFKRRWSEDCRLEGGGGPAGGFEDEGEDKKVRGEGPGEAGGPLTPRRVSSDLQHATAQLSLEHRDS
Summary of the method: (§1)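 Pools of DNA-barcoded human transcription factors, expressed in yeast as GST fusions on glutathione beads and combined with a tag-only sample, were incubated with 200 nmole of a 16-mer random double-stranded DNA library. Incubation took 30 min at room temperature in Tris/NaCl/DTT/glycerol buffer and was followed by washing, 0.1% formaldehyde crosslinking, proximity ligation (BsaI/T4 ligase, 1 h, 37 °C), PCR amplification and sequencing on an Illumina NextSeq500. Binding signal is the ratio of a hexamer's read frequency for a factor to its frequency for the tag-only sample.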

ETV3L = target: T2, ETV3L (Homo sapiens, UniProt Q6ZN32 1-361)
T2 sequence: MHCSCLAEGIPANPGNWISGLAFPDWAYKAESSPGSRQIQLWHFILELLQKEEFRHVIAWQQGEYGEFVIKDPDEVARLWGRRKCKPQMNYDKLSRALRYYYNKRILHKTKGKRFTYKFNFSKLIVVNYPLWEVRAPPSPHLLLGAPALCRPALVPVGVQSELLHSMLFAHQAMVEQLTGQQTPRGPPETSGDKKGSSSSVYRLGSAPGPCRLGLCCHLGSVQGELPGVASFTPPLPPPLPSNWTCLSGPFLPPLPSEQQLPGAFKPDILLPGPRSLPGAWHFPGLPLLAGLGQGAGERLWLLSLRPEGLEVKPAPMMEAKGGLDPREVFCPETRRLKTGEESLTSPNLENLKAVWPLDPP
Summary of the method: as §1

ETS2 = target: T3, ETS2 (Homo sapiens, UniProt P15036 1-469)
T3 sequence: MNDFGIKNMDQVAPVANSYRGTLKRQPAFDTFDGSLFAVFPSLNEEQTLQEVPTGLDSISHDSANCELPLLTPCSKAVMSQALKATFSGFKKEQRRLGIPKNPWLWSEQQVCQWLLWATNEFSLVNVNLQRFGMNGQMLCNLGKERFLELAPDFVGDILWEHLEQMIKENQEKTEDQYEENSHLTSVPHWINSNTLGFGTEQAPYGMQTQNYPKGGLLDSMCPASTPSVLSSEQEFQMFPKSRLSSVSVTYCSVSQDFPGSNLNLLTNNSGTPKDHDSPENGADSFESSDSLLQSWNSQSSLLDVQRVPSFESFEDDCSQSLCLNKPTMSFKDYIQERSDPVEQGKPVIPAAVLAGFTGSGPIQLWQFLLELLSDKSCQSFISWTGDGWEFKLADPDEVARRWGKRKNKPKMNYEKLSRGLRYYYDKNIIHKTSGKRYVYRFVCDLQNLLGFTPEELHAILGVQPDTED
Summary of the method: as §1

SPDEF = target: T4, SPDEF (Homo sapiens, UniProt O95238 1-335)
T4 sequence: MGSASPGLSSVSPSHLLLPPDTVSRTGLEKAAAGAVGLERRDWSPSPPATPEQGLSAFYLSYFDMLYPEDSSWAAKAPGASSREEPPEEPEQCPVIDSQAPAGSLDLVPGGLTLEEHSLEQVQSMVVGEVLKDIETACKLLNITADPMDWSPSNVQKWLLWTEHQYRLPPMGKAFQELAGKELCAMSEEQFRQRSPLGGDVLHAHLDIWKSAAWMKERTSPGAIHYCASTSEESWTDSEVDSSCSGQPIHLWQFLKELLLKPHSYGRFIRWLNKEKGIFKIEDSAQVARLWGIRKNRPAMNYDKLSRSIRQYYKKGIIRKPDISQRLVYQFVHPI
Summary of the method: as §1

ETV7 = target: T5, ETV7 (Homo sapiens, UniProt Q9Y603 1-341)
T5 sequence: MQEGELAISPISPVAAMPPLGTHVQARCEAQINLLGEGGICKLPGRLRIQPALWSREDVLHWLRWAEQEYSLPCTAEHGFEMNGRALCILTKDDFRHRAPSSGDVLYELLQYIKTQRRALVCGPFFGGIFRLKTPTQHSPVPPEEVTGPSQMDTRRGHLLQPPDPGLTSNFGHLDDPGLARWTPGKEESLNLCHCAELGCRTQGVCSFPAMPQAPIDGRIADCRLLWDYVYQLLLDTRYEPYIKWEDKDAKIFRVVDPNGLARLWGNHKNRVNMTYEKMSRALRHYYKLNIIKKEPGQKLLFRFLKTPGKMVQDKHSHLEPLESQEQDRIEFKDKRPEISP
Summary of the method: as §1

ELF5 = target: T6, ELF5 (Homo sapiens, UniProt Q9UKW6-2 1-255)
T6 sequence: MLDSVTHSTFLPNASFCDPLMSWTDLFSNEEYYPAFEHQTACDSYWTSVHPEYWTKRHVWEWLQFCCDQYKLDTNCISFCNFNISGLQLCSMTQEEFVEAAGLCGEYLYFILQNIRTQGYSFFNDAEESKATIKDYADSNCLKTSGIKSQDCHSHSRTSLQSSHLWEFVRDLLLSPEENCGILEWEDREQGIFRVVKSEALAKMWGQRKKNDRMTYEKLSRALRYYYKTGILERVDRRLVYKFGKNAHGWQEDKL
Summary of the method: as §1

ETV3 = target: T7, ETV3 (Homo sapiens, UniProt P41162-2 1-143)
T7 sequence: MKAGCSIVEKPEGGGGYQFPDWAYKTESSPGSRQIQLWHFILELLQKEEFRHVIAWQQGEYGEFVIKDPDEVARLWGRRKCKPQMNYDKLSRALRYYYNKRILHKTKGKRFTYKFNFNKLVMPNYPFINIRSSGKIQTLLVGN
Summary of the method: as §1

ETV6 = ETV6 (Homo sapiens, UniProt P41212 1-452)
Summary of the method: as §1

Sequence of ETV6 (P41212 whole entry): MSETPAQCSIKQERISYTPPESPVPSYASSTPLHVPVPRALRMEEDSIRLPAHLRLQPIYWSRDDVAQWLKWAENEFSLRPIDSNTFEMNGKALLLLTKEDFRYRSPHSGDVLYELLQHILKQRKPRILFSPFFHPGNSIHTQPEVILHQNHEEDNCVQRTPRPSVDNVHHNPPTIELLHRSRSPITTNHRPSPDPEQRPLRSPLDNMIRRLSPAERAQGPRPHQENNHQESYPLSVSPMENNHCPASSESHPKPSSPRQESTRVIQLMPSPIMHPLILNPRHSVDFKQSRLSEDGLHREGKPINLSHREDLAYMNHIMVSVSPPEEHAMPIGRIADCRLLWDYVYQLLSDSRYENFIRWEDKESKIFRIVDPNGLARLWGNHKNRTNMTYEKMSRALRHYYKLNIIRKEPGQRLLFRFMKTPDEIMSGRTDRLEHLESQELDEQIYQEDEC

Sequence | binding signal (ERF) | binding signal (ETV3L) | binding signal (ETS2) | binding signal (SPDEF) | binding signal (ETV7) | binding signal (ELF5) | binding signal (ETV3) | binding signal (ETV6)
ATGACC | 1.42 fold enrichment (6-mer frequency, TF over GST control) | 1.51 fold enrichment (6-mer frequency, TF over GST control) | 1.66 fold enrichment (6-mer frequency, TF over GST control) | 1.59 fold enrichment (6-mer frequency, TF over GST control) | 1.51 fold enrichment (6-mer frequency, TF over GST control) | 1.56 fold enrichment (6-mer frequency, TF over GST control) | 1.47 fold enrichment (6-mer frequency, TF over GST control) | 1.53 fold enrichment (6-mer frequency, TF over GST control)
ATCCTA | 1.34 fold enrichment (6-mer frequency, TF over GST control) | 1.32 fold enrichment (6-mer frequency, TF over GST control) | 1.43 fold enrichment (6-mer frequency, TF over GST control) | 1.72 fold enrichment (6-mer frequency, TF over GST control) | 1.37 fold enrichment (6-mer frequency, TF over GST control) | 1.45 fold enrichment (6-mer frequency, TF over GST control) | 1.33 fold enrichment (6-mer frequency, TF over GST control) | 1.34 fold enrichment (6-mer frequency, TF over GST control)
GCACTA | 1.19 fold enrichment (6-mer frequency, TF over GST control) | 1.23 fold enrichment (6-mer frequency, TF over GST control) | 1.21 fold enrichment (6-mer frequency, TF over GST control) | 1.16 fold enrichment (6-mer frequency, TF over GST control) | 1.2 fold enrichment (6-mer frequency, TF over GST control) | 1.1 fold enrichment (6-mer frequency, TF over GST control) | 1.22 fold enrichment (6-mer frequency, TF over GST control) | 1.09 fold enrichment (6-mer frequency, TF over GST control)
TCTCGA | 1.35 fold enrichment (6-mer frequency, TF over GST control) | 1.35 fold enrichment (6-mer frequency, TF over GST control) | 1.44 fold enrichment (6-mer frequency, TF over GST control) | 1.2 fold enrichment (6-mer frequency, TF over GST control) | 1.47 fold enrichment (6-mer frequency, TF over GST control) | 1.27 fold enrichment (6-mer frequency, TF over GST control) | 1.4 fold enrichment (6-mer frequency, TF over GST control) | 1.47 fold enrichment (6-mer frequency, TF over GST control)
TTAAAG | 1.25 fold enrichment (6-mer frequency, TF over GST control) | 1.2 fold enrichment (6-mer frequency, TF over GST control) | 1.19 fold enrichment (6-mer frequency, TF over GST control) | 1.12 fold enrichment (6-mer frequency, TF over GST control) | 1.21 fold enrichment (6-mer frequency, TF over GST control) | 1.13 fold enrichment (6-mer frequency, TF over GST control) | 1.21 fold enrichment (6-mer frequency, TF over GST control) | 1.19 fold enrichment (6-mer frequency, TF over GST control)
TATCGT | 1.28 fold enrichment (6-mer frequency, TF over GST control) | 1.08 fold enrichment (6-mer frequency, TF over GST control) | 1.11 fold enrichment (6-mer frequency, TF over GST control) | 1.07 fold enrichment (6-mer frequency, TF over GST control) | 1.08 fold enrichment (6-mer frequency, TF over GST control) | 1.08 fold enrichment (6-mer frequency, TF over GST control) | 1.15 fold enrichment (6-mer frequency, TF over GST control) | 1.12 fold enrichment (6-mer frequency, TF over GST control)
GTATTA | 1.24 fold enrichment (6-mer frequency, TF over GST control) | 1.04 fold enrichment (6-mer frequency, TF over GST control) | 1.07 fold enrichment (6-mer frequency, TF over GST control) | 1.17 fold enrichment (6-mer frequency, TF over GST control) | 1.05 fold enrichment (6-mer frequency, TF over GST control) | 1.02 fold enrichment (6-mer frequency, TF over GST control) | 1.14 fold enrichment (6-mer frequency, TF over GST control) | 1.16 fold enrichment (6-mer frequency, TF over GST control)
TAACCC | 1.17 fold enrichment (6-mer frequency, TF over GST control) | 1.22 fold enrichment (6-mer frequency, TF over GST control) | 1.26 fold enrichment (6-mer frequency, TF over GST control) | 1.32 fold enrichment (6-mer frequency, TF over GST control) | 1.31 fold enrichment (6-mer frequency, TF over GST control) | 1.3 fold enrichment (6-mer frequency, TF over GST control) | 1.26 fold enrichment (6-mer frequency, TF over GST control) | 1.3 fold enrichment (6-mer frequency, TF over GST control)
